Compound activity (PubChem)
An excerpt weighted towards active compounds, which were near 9.2% of everything screened.
Rab9 prom act – Rab9 promoter activation. 2.8% of 320,000 active. Potency, µM (highest dose often 9.22 µM), without a hit: top-dose activation, negative = inhibition, actives largely listed as activators. Huh7 Rab9 promoter-luciferase reporter, luminescence, 24 h; also: % of control where 0% means no effect; nearly all actives have a fitted effect of over 60% in size
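Luciferase signal after 10 min detection reagent at ambient indicates Rab9 promoter upregulation; stably transfected Huh7 cells were treated 24 h with compound in DMSO at 37 °C, 5% CO2.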
FLuc counter – firefly luciferase modulation, counter-screen for miR-21 project | purified FLuc, Km substrates, luminescence inhibition | Potency, µM (titrated, usually from 57.5 µM), without a hit: top-dose activity change, negative = inhibition, hits mostly inhibitors | 6.9% of 360,000 active | AID 588342;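 also: plate controls were vehicle for no effect and reference inhibitor for full effect; nearly all actives have a fitted effect of over 55% in size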
Target sequence (P08659 whole entry, looked up): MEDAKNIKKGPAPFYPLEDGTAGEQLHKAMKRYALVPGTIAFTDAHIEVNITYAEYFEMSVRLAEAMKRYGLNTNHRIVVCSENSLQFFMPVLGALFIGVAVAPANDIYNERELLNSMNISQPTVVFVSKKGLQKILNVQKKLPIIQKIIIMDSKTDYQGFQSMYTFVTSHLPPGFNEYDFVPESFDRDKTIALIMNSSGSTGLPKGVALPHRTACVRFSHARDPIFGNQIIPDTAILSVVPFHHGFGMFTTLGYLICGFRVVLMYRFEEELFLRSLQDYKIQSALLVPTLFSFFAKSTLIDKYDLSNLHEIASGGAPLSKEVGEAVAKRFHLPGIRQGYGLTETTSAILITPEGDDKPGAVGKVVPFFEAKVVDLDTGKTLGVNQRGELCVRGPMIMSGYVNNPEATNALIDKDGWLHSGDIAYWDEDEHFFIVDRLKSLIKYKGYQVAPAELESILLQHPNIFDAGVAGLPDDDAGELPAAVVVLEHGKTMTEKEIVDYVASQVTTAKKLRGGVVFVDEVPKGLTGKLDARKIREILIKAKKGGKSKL
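Biochemical qHTS of compounds, final roughly 60 µM downward over six points, against 10 nM purified firefly luciferase using Km concentrations of substrates (10 uM D-luciferin, 10 uM ATP) in Tris acetate pH 7.5 buffer; luminescence output.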
ELG1 genotoxic – inducers of genotoxicity in HEK293T ELG1-luciferase cells; HEK293T ELG1-luciferase reporter, luminescence, 16 h; Potency, µM (titrated, usually from 46 µM), without a hit: at the top dose activity change, positive = activation, hits mostly activators; 1.3% of 330,000 active; also: % of control where 0% means no effect; nearly all actives have a fitted effect of over 60% in size
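Quantitative HTS format in 1536-well plates. HEK293T ELG1-luciferase reporter cells receive test compound and are incubated 16 hr at 37 °C, 5% CO2; ONE-Glo added, 30 min room temperature, then luminescence read.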
ELG1 DNA repair – inhibitors of ELG1-dependent DNA repair in HEK293T cells | HEK293T ELG1-luciferase reporter, luminescence, 16 h; DNA damage induced by 5-fluorouridine | Potency, µM (top dose mostly 46.1 µM), for inactives: at the highest dose activity change, negative = inhibition, hits mostly inhibitors | 2.3% of 330,000 active | AID 504467; also: % is scaled to controls: 0 for no effect and ±100 for the full control effect; nearly all actives have a fitted effect of over 55% in size
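Cells (2,000 per well) received 5-fluorouridine plus test compound or DMSO and were incubated 16 hr at 37 °C, 5% CO2. Luciferase activity was read by luminescence 30 min after ONE-Glo addition; signal suppression marked inhibition of damage-induced ELG1 function.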
SMN2 splice enh – SMN2 splice variant enhancement; 2.8% of 210,000 active; Potency, µM (titrated, usually from 46.1 µM), for the others: top-dose activity change, positive = activation, most hits filed as activators; HEK293 SMN2-luciferase splicing reporter, luminescence, 30-36 h; also: % of control where 0% means no effect; nearly all actives have a fitted effect of over 55% in size
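HEK293 cells carry an SMN2 minigene-luciferase reporter in which exon 7 inclusion puts luciferase in frame. Cells were seeded at 2000 cells/well, attached for 10-12 hours, then exposed to compounds for 30-36 hours at 37C before ONE-Glo luminescence.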
NPC1 prom act – activates the NPC1 promoter | Huh7 NPC1 promoter luciferase reporter, 24 h | Potency, µM (titrated, usually from 9.22 µM), for the others: at the highest dose activation, hits mostly activators | 2.4% of 320,000 active | AID 485313; also: % of control where 0% means no effect; nearly all actives have a fitted effect of over 60% in size
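Stable NPC1-promoter luciferase Huh7 line; cpd (DMSO) 24 h, 37 °C, 5% CO2; Amplite luciferase reagent 10 min RT; luminescence readout. qHTS format.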
* = called active by the depositor; ? = inconclusive; . = no result shown; [ ] = remark or other dose. Calls follow the shape of the dose curve; as a rule, active = well fitted curve in the direction sought with a large enough effect; inconclusive = small, poorly fitted or top-dose-only effect, or another doubt; inactive = no such curve, though single readings can be large; an effect the other way counts as inactive or inconclusive. Potency is read from the fitted curve at half-maximal effect.

SMILES	Rab9 prom act	FLuc counter	ELG1 genotoxic	ELG1 DNA repair	SMN2 splice enh	NPC1 prom act
Cc1ccsc1/C=N/Nc1ccc(F)cc1F	2.2µM*	12µM*	?	?	.	?
CC(C(=O)NC1CCCc2ccccc21)N1C(=O)C2CCCCC2C1=O (centres undefined)	1%	3%	0%	9%	.	-2%
CCOC(=O)c1noc2ncnc(Nc3cccc(C(F)(F)F)c3)c12	.	-3%	.	.	.	.
CCOc1ccc(NC(=O)c2ccccc2OC)cc1	?	12µM*	?	?	?	?
CC(C)(C)c1ccc2c(c1)OC(C(=O)N/N=C\c1ccc(-c3cccc(C(=O)O)c3)o1)CO2 (centres undefined)	1%	19µM*	10%	?	.	5%
COc1ccc(/C=N/n2c(N)nc(-c3ccccc3)c2-c2ccccc2)cc1	13%	?	-4%	-5%	-49%	14%
CCN(CC)c1ccc(C(=O)OCC(=O)Nc2sccc2C#N)cc1	2.8µM*	12µM*	?	?	10µM*	3.2µM*
CC(C)(C)N(Cc1ccccc1)C(=O)COC(=O)c1cccc([N+](=O)[O-])c1	0%	0%	-11%	?	-1%	2%
O=[N+]([O-])c1cccc(-c2cnc3ccccc3n2)c1	?	-6%	26%	?	.	?
CCC(=O)N1c2ccc(S(=O)(=O)N3CCN(c4ccc([N+](=O)[O-])cc4)CC3)cc2CC1C (centres undefined)	-37%	0%	-10%[9.26 µM]	5%	.	-37%
COc1ccc(OC)c(NC(=O)Nc2cccc3ccccc23)c1	-2%	4%	6%	-20%	-17%	-2%
Cn1ncc(Br)c1NC(=O)CSc1ccc(Cl)cc1	-18%	-1%	-8%	7.3µM*	.	-8%
CN(C)CCCN(C(=O)c1sc2ccccc2c1Cl)c1nc2ccc(F)cc2s1	-4%	4.8µM*	?	?	18µM*	-2%
CC(C)(C)c1ccc(C(=O)Nc2ccc([N+](=O)[O-])cn2)cc1	1µM*	1.9µM*	?	?	2.8µM*	0.71µM*
O=C(CCN1C(=O)/C(=C/c2ccc3c(c2)OCO3)SC1=S)Nc1ccc(C(=O)O)cc1	2%[1.84 µM]	9.5µM*	9%	3%	.	0%
Nc1nc(Nc2cccc(F)c2)nc(NCc2ccco2)c1[N+](=O)[O-]	-5%	?	3%	0%	.	-4%
Cc1sc2ncn(CC(=O)NCC(=O)N3CCN(c4ccccc4F)CC3)c(=O)c2c1C	1%	1%	-1%[9.26 µM]	16%	.	-2%
Nc1ccc(C(=O)Nc2cccc(NC(=O)c3ccc(N)cc3)c2)cc1	21%	11µM*	7%	17%	.	4%
Cc1cc2nc(-c3cccc(NC(=O)COc4ccc(C(C)C)cc4)c3)oc2cc1C	.	1.5µM*	.	.	12%	.
O=C(COc1ccccc1F)Nc1ccc(Cl)c(-c2nc3ccccc3[nH]2)c1	.	-13%	.	.	.	.
C/C(=N\Nc1nc2ccccc2c(=O)n1O)c1ccco1	3.2µM*	11µM*	?	?	.	30%
Cc1onc(-c2ccccc2)c1C(=O)N/N=C/C(Br)=C/c1ccccc1	-4%	-4%	?	-23%	-59%	2%
COc1ccc(CC(=O)Nc2ccc(/C(C)=N/NC(=O)c3ccc(OC)cc3OC)cc2)cc1	0%	3%	4%	-2%	.	0%
CCn1c(SCC(=O)Nc2ccc3c(c2)OCCO3)nnc1C1CC1	-3%	15µM*	1%	16%	.	-3%
NS(=O)(=O)c1cccc(NC(=O)COC(=O)CCC2CCCC2)c1	.	.	4%	12%	.	.
SMILES	Rab9 prom act	FLuc counter	ELG1 genotoxic	ELG1 DNA repair	SMN2 splice enh	NPC1 prom act
O=C1CC(/C=C/c2cccnc2)=Nc2ccccc2N1	17%	-19%	-8%	?	-88%	17%
Cn1c(SCC(=O)Nc2cccc(F)c2)nc2c(c1=O)SCC2	-14%	-1%	-6%	?	.	-4%
O=C(CN1CCC(C(=O)c2ccc3c(c2)OCCO3)CC1)Nc1ccccc1C(F)(F)F	-3%	-2%	-11%	-26%	.	-5%
O=C(O)c1cc2c(s1)CCCC2	-2%	-6%	-2%	7%	7%	-1%
COc1ccc2nc(NC(=O)CSc3nc(C)cc(C)n3)sc2c1	-1%	-20%	-4%	?	-24%	-1%
CCOc1ccc(CN2CCN(C(=O)c3ccccc3)CC2)cc1	-1%	4%	4%	9.2µM*	-49%	-3%
COc1ccc(O)c(-c2cc(-c3ccc(F)cc3)n[nH]2)c1	?	15µM*	?	?	.	4.5µM*
CN(C)c1ncnc2c1ncn2C1OC(CO)C(O)C1O (centres undefined)	-3%	0%	9%	?	5.6µM*	-11%
Cc1ccc(OC(=O)c2cccc(S(=O)(=O)N(C)C)c2)c(-n2nc3ccccc3n2)c1	2.8µM*	-17%	4.6µM*	?	?	3.5µM*
O=C(COc1ccc(Br)cc1Br)NNC(=O)c1cccs1	?	1.9µM*	24%	?	.	25%
Cc1sc2ncnc(NCc3cccs3)c2c1C	-31%	2%	4%	7%	-34%	-17%
O=C(O)c1cccc(NC(=O)c2ccccc2NC(=O)c2ccco2)c1	-2%	?	1%	-11%	.	-5%
O=C(O)c1cccc(CSc2ncn[nH]2)c1	?	19µM*	-1%	9%	.	12%
COC(=O)c1ccc2c(=O)n(CC3CCCO3)c(SCC(=O)Nc3ccccc3OC)nc2c1 (centres undefined)	-4%	6.7µM*	0%	?	6%	4%
CCOC(=O)c1ccc(NC(=O)c2sc3ccccc3c2Cl)cc1	.	3%	.	.	7%	.
O=C(N/N=C/c1cccc(O)c1)N/N=C/c1cccc(O)c1	10%	5.4µM*	7%	24%	.	14%
O=C(Nc1ccc(Nc2ccccc2)cc1)c1ccc(Br)o1	?	19µM*	13%	?	7%	30%
CCOc1ccccc1N1CCN(C(=O)CCCN2C(=O)c3cccc4cccc(c34)C2=O)CC1	-2%	1%	-5%	23µM*	0%	0%
COc1ccccc1C(=O)NCCC(=O)N(C)CC(=O)Nc1c(Cl)cccc1Cl	-1%	2%	-9%	-4%	.	7%
CCCCN(C(=O)c1cc(=O)[nH]c2ccccc12)c1c(N)n(CCCC)c(=O)[nH]c1=O	4%	-1%	5%	14%	.	0%
CCOc1ccc(-c2nnc(NC(=O)Cc3ccc(OC)cc3)o2)cc1	8%	?	5%	4%	.	10%
CCN(CC)CCN1C(=O)C(=O)/C(=C(/O)c2ccc(OC)cc2)C1c1cccs1 (centres undefined)	6%	?	-3%	?	-1%	15%
COC(=O)C(Cc1ccccc1)NS(=O)(=O)c1ccc(F)cc1Br (centres undefined)	-8%	1%	4%	2%	.	-1%
